This note sets out measurements from PubChem BioAssay (EPA / NIEHS).

Each structure is given as a SMILES string. Activity calls are given as the source filed them. How the source made its calls: active means hit-call score of the fitted dose curve at least 0.9, where 1 is the maximum; inactive means score below 0.9.

The AC50 is the midpoint of the concentration-response curve, whichever way the signal moves.

The experiment is described as follows: ATG_GLI_CIS: Attagene CIS-FACTORIAL HepG2 Assay for human Zinc Finger Protein GLI1 (AID 2282945). To be noted: HepG2, Attagene cis-factorial reporter mRNA, GLI element; actives raise or lower the signal. Here is the method: ATG_CIS is a cell-based, multiplexed-readout assay that uses HepG2, a human liver cell line, with measurements taken at 24 hours after chemical dosing in a 24-well plate.ATG_GLI_CIS is one of 52 assay component(s) measured or calculated from the ATG_CIS assay. It is designed to make measurements of mRNA induction, a form of inducible reporter, as detected with fluorescence intensity signals by Reverse transcription polymerase chain reaction (RT-PCR) and Capillary electrophoresis technology.Data from the assay component ATG_GLI_CIS was analyzed into 1 assay endpoint. This assay endpoint, ATG_GLI_CIS, was analyzed with bidirectional fitting relative to DMSO as the negative control and baseline of activity. Using a type of inducible reporter, measures of mRNA for gain or loss-of-signal activity can be used to understand the reporter gene at the transcription factor-level as they relate to the gene GLI1. Furthermore, this assay endpoint can be referred to as a primary readout, because this assay has produced multiple assay endpoints where this one serves a reporter gene function. To generalize the intended target to other relatable targets, this assay endpoint is annotated to the dna binding intended target family, where the subfamily is zinc finger.
Human liver HepG2 cells are transiently transfected with multiple reporter transcription units (MRTUs) in 6-well plates using FuGene 6 reagent (Roche; 3 ml FuGene/1 mg DNA). The MRTU constructs are regulated by a cis-regulating element (promoter). […] A major difference between the CIS and TRANS system is that in CIS activities of endogenous TFs are measured, whereas the TRANS assay evaluates changes in activities of exogenous, chimeric NR-Gal4 proteins. […] At the end of 24 hour incubation, total RNA was isolated using TriZol reagent (Invitrogen). The isolated RNA is then reverse-transcribed using oligo(dT) primer and Mo-MLV reverse transcriptase (Invitrogen) with DNAse I (Ambion) treatment for 30 min. The one-tenth of the produced cDNA was amplified by PCR using Taq DNA polymerase (Invitrogen) and two reporter sequence-specific primers. The PCR products were fluorescently labeled by primer extension with 6-arboxyfluorescein (6-FAM) 5'-labeled reporter sequence-specific primer (2 min at 95 C, 20 s at 68 C and 10 min at 72 C) and these products were digested with 5U of HpaI (New England Biolabs) for 2h at 37 C. The fragments were purified using Qiaquick PCR columns (Qiagen), analyzed on an ABI 3130xL genetic analyzer (Applied Biosystems) with peak positions identified by using a set of X-rhodamine (ROX)-labeled MapMarker1000 molecular weight standards (BioVentures). The raw capillary electrophoresis data was processed using Attagraph software (Attagene).
`C=C1C[C@H]2[C@@H]3C=C(C)C4=CC(=O)CC[C@]4(C)[C@H]3CC[C@]2(C)[C@@]1(OC(C)=O)C(C)=O`: the result was inactive.
Regarding `CC(=O)OCC=C(C)C`, the compound was classed as inactive.
On to `CC=C(C)C(C)=O`, for which the compound was classed as inactive.
On to `Cc1ccccc1CCO`, for which the outcome was inactive.
For `CCCSSCCC`, the call was inactive.
On to `CC1=C(O)C(=O)C(C)O1` (stereo not given), for which the call was inactive.
Consider `O=C(O)CCC(=O)O`, for which the compound was called inactive.
For `CC(C)(c1ccccc1)c1ccc(Nc2ccc(C(C)(C)c3ccccc3)cc2)cc1`, the result was inactive.
Take `CCCCCCCCCCCC(=O)N(C)CC(=O)O`: the compound was classed as inactive.
As for `Clc1cccnc1`, the result was inactive.
Consider `CCCCNS(=O)(=O)c1ccc(C)cc1`, for which the outcome was inactive.
Turning to `CC/C=C\CCOC(=O)c1ccccc1O`, the compound was classed as inactive.
Regarding `C[N+](C)(C)CCCNS(=O)(=O)C(F)(F)C(F)(F)C(F)(F)C(F)(F)C(F)(F)C(F)(F)C(F)(F)C(F)(F)F`, the outcome was inactive.
On the same count and under the same terms, to `CC(C)=CCCC(C)=CC#N` belongs “inactive”; to `CCCCC(=O)O`, “inactive”; to `CC(C)(C)NC(=O)[C@H]1CC[C@H]2[C@@H]3CC[C@H]4NC(=O)C=C[C@]4(C)[C@H]3CC[C@]12C`, “inactive”.
As to `C=C(C)[C@@H]1CC=C(C)CC1`, the outcome was inactive.
Consider `CCCCC(C=O)CC` (stereo not given), for which the result was inactive.
For `COC(=O)c1ccccc1C`, the compound was called inactive.
With `COc1ccc(C(=O)c2ccccc2)c(O)c1`, the call was inactive.
As for `O=C(OCc1ccccc1)c1ccc(O)cc1`, the AC50 is 167 µM (active).
In the case of `C=CC(=O)OCC(C)OCC(C)OCC(C)OC(=O)C=C` (stereo not given), the compound was classed as inactive.
For the compound `C1CNCCN1`, the outcome was inactive.
Consider `COC(=O)CC(C)CCC=C(C)C` (stereo not given), for which the result was inactive.
Turning to `CC1=CCC(C(C)C)C=C1` (stereo not given), the compound was classed as inactive.
For `C=CC(C)(O)CC/C=C(\C)CC` (stereo not given), the call was inactive.
With `CCC(C)c1ccccc1` (stereo not given), the compound was called inactive.
Turning to `CC=CC(=O)OCC(C)C`, the outcome was inactive.
For the compound `CCNc1nc(NC(C)(C)C)nc(OC)n1`, the compound was called inactive.
Same read-out and setting: the entry for `C=C(C)C(=O)OCC(O)COc1ccc(C(C)(C)c2ccc(OCC(O)COC(=O)C(=C)C)cc2)cc1` (stereo not given) is “inactive”; for `COC(=O)c1ccc(C(=O)OC)c(C(=O)OC)c1` it is “inactive”; for `O=C(C=Cc1ccccc1)OCCc1ccccc1` it is “inactive”.
Take `N=C1C=CC(=C(c2ccc(N)cc2)c2ccc(N)cc2)C=C1`: the compound was called inactive.
Take `Nc1ccc(Cl)c(N)c1`: the call was inactive.
Regarding `Nc1ncnc2nc[nH]c12`, the outcome was inactive.
The same measure, in the same setting: the entry for `C=Cc1cccc(C)c1` is “inactive”.
Regarding `Oc1ccccc1Cc1ccccc1O`, the compound was classed as inactive.
Regarding `O=S(=O)(O)c1ccc(N=Nc2c(O)ccc3ccccc23)cc1`, the result was inactive.
Turning to `COCC(=O)O`, the call was inactive.
As to `C=C(C)C(=O)OCCCCCCCCCCCC`, the outcome was inactive.
